Test [1] has as its target Lysosomal acid glucosylceramidase (Homo sapiens) (UniProt P04062). Put plainly: Glucocerebrosidase-p2 (AID 348; in the data active means potency below about 10 µM; further: potency means the concentration at half of the fitted maximal effect). To be noted: purified GBA, blue fluorogenic substrate, 40 min. The method in brief:
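Compounds titrated from 0.6 nM upwards against 0.2 nM enzyme in pH 5.9 citric acid/KH2PO4, taurocholate, tween-20; blue fluorogenic substrate 80 uM, 40 min room temperature, stopped and read Ex 365/Em 440 for AC50.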

Test [2] can be described thus: AP1 Signaling Pathway (AID 357).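 Further: ME-180 reporter cells stimulated with EGF at its EC50 level; on the % scale 0 is the no-effect control and ±100 the full control effect.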 To be noted: ME-180 AP-1-bla reporter, EGF-induced, beta-lactamase ratio, 5 h; at 7.69 µM (top of the series) unless noted. The method in brief: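 Beta-lactamase reporter under AP-1 response element, ME-180 background. Stimulus: EC50 EGF. Compound exposure 5 h, 37 °C. Detection: CCF4, 2.5 h RT, 460/530 nm. Values: AC50 from titration.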

Test [3] has as its target Cytochrome P450 1A2 (Homo sapiens) (UniProt P05177). Put plainly: p450-cyp1a2 (AID 410; calls by dose curve; further: potency means the concentration at half of the fitted maximal effect). The settings on record: recombinant CYP1A2, luciferin-ME demethylation, luminescence; series mostly up to 57 µM. The method in brief:
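Human CYP1A2 (20nM) demethylated Luciferin-ME at its Km (100uM) in 100mM KPO4. After 10 min compound preincubation, NADPH regeneration ran the reaction 60 min at room temperature. Luciferin was read by luminescence, normalized to 57 uM furafylline.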

A short description of test [4]: NFAT Signaling Pathway (AID 444).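 Further: carbachol stimulus at about its EC50 of 1 µM final; on the % scale 0 is the no-effect control and ±100 the full control effect.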 To be noted: Jurkat NFAT-bla M1, carbachol, beta-lactamase ratio, 5 h; at 7.69 µM (top of the series) unless noted. The method in brief:
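Jurkat cells carrying an NFAT-driven β-lactamase reporter and co-transfected muscarinic M1 receptor were treated with compound plus carbachol (1 uM final, an EC50 level) for 5 h at 37 °C. CCF4 loading followed for 1 h at RT; 460/530 nm ratio gave %activity.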

Test [5] in a line: Stat Signaling Pathway (AID 446).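 Further: ME-180 cervical cancer cells given 40 pM IL-6 alongside compound; SIE-controlled beta-lactamase reporter measured as 460/530 nm FRET emission ratio; on the % scale 0 is the no-effect control and ±100 the full control effect.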 To be noted: ME-180 SIE beta-lactamase reporter, IL-6 stimulated, 5 h; at 7.69 µM (top of the series) unless noted. The method in brief: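 ME-180 SIE-bla cells; overnight plating; cpd + IL-6 40 pM, 5 h, 37 C; LiveBLAzer 2.5 h RT; 460/530 nm emission ratio. Normalized to 300 pM IL-6 and 125 nM JAK inhibitor controls.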
For test [6], the target named is Glucocorticoid receptor (Homo sapiens) (UniProt P04150). The test can be described thus: GR-GFP Redistribution (AID 450;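 active means compounds whose dose series gives a full or clear partial fitted curve of increased nuclear translocation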; further: potency means the concentration at half of the fitted maximal effect). The settings on record: U2OS GR-GFP nuclear translocation, laser cytometry, 2 h.
Glucocorticoid receptor (Homo sapiens), sequence (P04150 whole entry, looked up, the tested form may be a part): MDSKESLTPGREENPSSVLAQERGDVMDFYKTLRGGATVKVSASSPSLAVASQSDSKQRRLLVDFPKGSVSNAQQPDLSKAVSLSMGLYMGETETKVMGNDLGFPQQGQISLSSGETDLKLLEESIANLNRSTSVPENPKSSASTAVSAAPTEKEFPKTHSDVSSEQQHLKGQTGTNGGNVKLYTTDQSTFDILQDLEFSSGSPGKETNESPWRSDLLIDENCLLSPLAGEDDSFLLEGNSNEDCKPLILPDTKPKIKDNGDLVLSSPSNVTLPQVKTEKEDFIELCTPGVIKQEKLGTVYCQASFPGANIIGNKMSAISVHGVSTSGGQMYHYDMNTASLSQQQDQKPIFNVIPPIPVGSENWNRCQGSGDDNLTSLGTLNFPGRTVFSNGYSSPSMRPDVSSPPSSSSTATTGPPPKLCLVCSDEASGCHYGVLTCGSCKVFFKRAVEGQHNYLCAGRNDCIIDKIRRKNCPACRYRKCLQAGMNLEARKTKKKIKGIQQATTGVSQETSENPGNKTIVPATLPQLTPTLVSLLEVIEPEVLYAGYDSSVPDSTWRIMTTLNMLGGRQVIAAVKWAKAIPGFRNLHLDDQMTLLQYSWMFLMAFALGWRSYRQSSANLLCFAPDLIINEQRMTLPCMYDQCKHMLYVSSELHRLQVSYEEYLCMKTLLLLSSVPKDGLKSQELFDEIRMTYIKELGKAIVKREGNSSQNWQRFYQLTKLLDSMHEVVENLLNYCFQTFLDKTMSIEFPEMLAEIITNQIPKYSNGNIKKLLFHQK
Test [7] shares this target. Put plainly: GR-EFC Redistribution (AID 451; calls by dose curve; further: potency means the concentration at half of the fitted maximal effect). To be noted: CHO-K1 GR-EFC translocation, beta-gal luminescence, 2 h. The method in brief: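 CHO-K1 cells stably expressing nuclear-localized β-gal enzyme acceptor and GR fused C-terminally to the enzyme donor fragment; ligand-driven nuclear translocation restores β-gal by complementation. Compounds titrated up to 46 uM final, 2 h at 37 °C; luminescence read.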

Test [8] addresses Mitogen-activated protein kinase 10 (Mus musculus) (UniProt Q61831). Put plainly: JNK3 AlphaScreen Assay (AID 530).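 Further: kinase came from lysate of stimulated human HepG2 cells; signal reports phosphorylation of biotinylated GST-cJun 1-79 at Ser73 with 10 µM ATP; on the % scale 0 is the no-effect control and ±100 the full control effect.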 The settings on record: JNK3 lysate, c-Jun phosphorylation; series mostly up to 57.1 µM. The method in brief:
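JNK3 came from HepG2 lysates pre-activated with IL-1beta and TNF-alpha and phosphorylated biotinylated GST-cJun (1-79) at 10 uM ATP, pH 7.6, room temperature. Compounds were titrated. AlphaScreen signal used anti-phospho-cJun (Ser73) antibody.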
Background: In Alpha technology, singlet oxygen from a donor bead excites a nearby acceptor bead.

Test [9] deals with 3',5'-cyclic-AMP phosphodiesterase 4B (Homo sapiens) (UniProt Q07343). The test can be described thus: qHTS Assay for Inhibitors of PDE-IV (AID 607; active means well fitted activation curve with a large enough effect in the main read-out, with a control signal flat, not every such curve was filed as active; further: % of control where 0% means no effect). The settings on record: HEK293 ACTOne CNG channel cells, membrane potential fluorescence; series mostly up to 22.9 µM. The method in brief:
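ACTOne HEK293 cells carry a modified cAMP-gated CNG channel and express endogenous PDE4; plated 1000 cells/well, compounds up to 22.9 uM final. Membrane-potential dye fluorescence (ex 535/em 590) was read; parental cells received 10 uM forskolin + 100 uM RO 20-1724.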
For orientation: qHTS replaces the single test concentration by a dilution series.

For test [10], the target named is Cytochrome P450 3A4 (Homo sapiens) (UniProt P08684). Put plainly: qHTS Assay for Activators of Cytochrome P450 3A4 (AID 885; active means well fitted curve in the direction sought with a large enough effect; an effect the other way counts as inactive or inconclusive; further: nearly all actives have a fitted effect of over 65% in size). The settings on record: recombinant CYP3A4, Luciferin-PPXE luminescence, 60 min; series mostly up to 57.1 µM. The method in brief: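 20nM CYP3A4 + 25uM Luciferin-PPXE (=KM), 200mM KPO4; cpd 10 min RT; NADPH regen, 60 min RT; stop w/ detection buffer, 20 min; luminescence. Normalized to 57 uM ketoconazole.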
Cytochrome P450 3A4 (Homo sapiens), sequence (P08684 whole entry, looked up): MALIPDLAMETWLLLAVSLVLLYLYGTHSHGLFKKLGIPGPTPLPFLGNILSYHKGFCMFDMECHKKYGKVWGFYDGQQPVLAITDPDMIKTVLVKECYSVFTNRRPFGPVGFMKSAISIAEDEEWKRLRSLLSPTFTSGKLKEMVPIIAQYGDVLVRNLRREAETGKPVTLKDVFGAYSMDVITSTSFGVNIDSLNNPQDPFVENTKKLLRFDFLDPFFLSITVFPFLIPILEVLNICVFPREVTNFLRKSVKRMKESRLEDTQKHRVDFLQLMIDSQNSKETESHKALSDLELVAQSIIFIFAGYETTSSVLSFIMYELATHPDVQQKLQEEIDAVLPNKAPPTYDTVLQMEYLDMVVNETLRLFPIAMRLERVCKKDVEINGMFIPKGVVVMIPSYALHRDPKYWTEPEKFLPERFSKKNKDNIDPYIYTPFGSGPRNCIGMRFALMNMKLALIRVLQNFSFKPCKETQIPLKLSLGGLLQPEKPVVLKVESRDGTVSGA

In test [11] the target is Cytochrome P450 2C19 (Homo sapiens) (UniProt P33261). The test can be described thus: qHTS Assay for Inhibitors and Substrates of Cytochrome P450 2C19 (AID 899; active means well fitted curve in the direction sought with a large enough effect; an effect the other way counts as inactive or inconclusive; further: nearly all actives have a fitted effect of over 60% in size; further: potency means the concentration at half of the fitted maximal effect). The settings on record: recombinant CYP2C19, luciferin-H EGE luminescence; series mostly up to 57.1 µM. The method in brief: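 NADPH-dependent conversion of Luciferin-H EGE (10uM, at KM) by 5nM enzyme in 50mM KPO4, 60 min at 37C following 10 min compound preincubation. Stopped with luciferin detection buffer; luminescence read after 20 min.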
Cytochrome P450 2C19 (Homo sapiens), sequence (P33261 whole entry, looked up): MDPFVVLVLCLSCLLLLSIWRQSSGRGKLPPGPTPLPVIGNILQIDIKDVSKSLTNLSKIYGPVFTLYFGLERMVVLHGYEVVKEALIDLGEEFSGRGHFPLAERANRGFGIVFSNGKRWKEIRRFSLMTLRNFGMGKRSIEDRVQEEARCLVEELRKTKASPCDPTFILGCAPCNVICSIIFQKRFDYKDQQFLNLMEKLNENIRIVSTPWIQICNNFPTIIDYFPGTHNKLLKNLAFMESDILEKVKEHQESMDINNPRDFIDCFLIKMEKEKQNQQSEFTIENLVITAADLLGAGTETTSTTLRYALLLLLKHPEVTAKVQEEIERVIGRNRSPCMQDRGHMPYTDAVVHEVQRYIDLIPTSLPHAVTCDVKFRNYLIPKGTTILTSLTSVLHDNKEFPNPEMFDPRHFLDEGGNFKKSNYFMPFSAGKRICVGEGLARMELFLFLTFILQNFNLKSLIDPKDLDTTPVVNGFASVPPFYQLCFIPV

A short description of test [12]: Confirmation and Secondary Assay for Modulators of Hemoglobin Beta Chain Splicing at IVS2 654 locus (AID 910; active means well fitted curve in the direction sought with a large enough effect; an effect the other way counts as inactive or inconclusive;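 further: per-well total GFP intensity by laser scanning cytometry after 2-day treatment; % of control where 0% means no effect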). The settings on record: HeLa EGFP-654 splicing reporter, GFP fluorescence, 48 h; series mostly up to 38.3 µM. The method in brief: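 HeLa cells stably carrying EGFP interrupted by mutant beta-globin IVS2-654 intron (CMV-driven) were treated with compound for 2 days at 37C; corrected splicing was scored as total peak GFP intensity per well (488 nm excitation, 500-520 nm emission).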

Test [13] can be described thus: Confirmation and Secondary Assay for Modulators of Hemoglobin Beta Chain Splicing at IVS2 705 locus (AID 930; active means well fitted curve in the direction sought with a large enough effect; an effect the other way counts as inactive or inconclusive;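 further: HeLa cells stably expressing the EGFP-705 splicing reporter; % of control where 0% means no effect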). The settings on record: HeLa EGFP-705 splicing reporter, GFP fluorescence, 48 h; series mostly up to 38.3 µM. The method in brief: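 Restored EGFP fluorescence after 2-day compound exposure reports splicing correction in IVS2-705 EGFP reporter HeLa cells; positive control was 500 nM splice-blocking PNA oligo. Signal measured as well total peak GFP intensity (488 nm excitation).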

A short description of test [14]: qHTS Assay for Lipid Storage Modulators (AID 1519; calls by dose curve). To be noted: Drosophila S3 cells, BODIPY lipid droplet/cell ratio, laser cytometry, cells loaded with oleic acid; for activity change, negative = inhibition: at 57.5 µM (top of the series). The method in brief: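 Cells seeded at 5,000 per well were treated with compounds over a concentration series and loaded with oleic acid (400 uM, as added). Lipid droplet fluorescence (488 nm excitation, 500-530 nm channel) was read by laser-scanning cytometry and normalized to 20 uM Triacsin C.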

Test [15] can be described thus: Primary qHTS for small molecule stabilizers of the endoplasmic reticulum resident proteome: Secreted ER Calcium Modulated Protein (SERCaMP) assay (AID 1508630; active means well fitted curve in the direction sought with a large enough effect; an effect the other way counts as inactive or inconclusive; further: on the % scale 0 is the no-effect control and ±100 the full control effect). The settings on record: SH-SY5Y GLuc-SERCaMP (Gaussia luciferase released on ER calcium loss) secretion, thapsigargin, luminescence; series mostly up to 38.4 µM. The method in brief:
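GLuc-SERCaMP-expressing SH-SY5Y cells, pretreated 16 h with compound, are challenged with thapsigargin to empty ER calcium stores; after 4 h, coelenterazine is added directly to the medium and luminescence is imaged.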

Test [16] can be described thus: qHTS Assay for Identification of Small Molecule Agonists for Hypoxia Response Element Signaling Pathway (AID 914; active means well fitted activation curve with a large enough effect in the signal ratio, with a control signal flat, not every such curve was filed as active; the % refers to the signal ratio; further: % of control where 0% means no effect). The settings on record: ME-180 (cervical carcinoma) HRE-bla reporter, beta-lactamase ratio, CoCl2, 17 h; activation: stronger effect = higher value. The method in brief: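 AC50 values come from titration-series %Activity, taken as the 460/530nm ratio of CCF4 fluorescence (excitation 405nm). CellSensor HRE-bla ME-180 cells were treated 17 hours at 37 C with compound plus an EC50 level of CoCl2.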

Where [17] appears, read: measured here: cell count channel max response.
Setting [18] is: measured here: lipid channel max response.

Results filed as inconclusive are left out. Active and inactive are the calls of the source. Unless noted, the call rests on the fitted dose curve; in most records, active means well fitted curve in either direction with a large enough effect (not every such curve was filed as active); inconclusive means small, poorly fitted or top-dose-only effect, or another doubt; inactive means flat fitted curve, though single readings scatter.

3',5'-cyclic-AMP phosphodiesterase 4B (Homo sapiens), sequence (Q07343 whole entry, looked up): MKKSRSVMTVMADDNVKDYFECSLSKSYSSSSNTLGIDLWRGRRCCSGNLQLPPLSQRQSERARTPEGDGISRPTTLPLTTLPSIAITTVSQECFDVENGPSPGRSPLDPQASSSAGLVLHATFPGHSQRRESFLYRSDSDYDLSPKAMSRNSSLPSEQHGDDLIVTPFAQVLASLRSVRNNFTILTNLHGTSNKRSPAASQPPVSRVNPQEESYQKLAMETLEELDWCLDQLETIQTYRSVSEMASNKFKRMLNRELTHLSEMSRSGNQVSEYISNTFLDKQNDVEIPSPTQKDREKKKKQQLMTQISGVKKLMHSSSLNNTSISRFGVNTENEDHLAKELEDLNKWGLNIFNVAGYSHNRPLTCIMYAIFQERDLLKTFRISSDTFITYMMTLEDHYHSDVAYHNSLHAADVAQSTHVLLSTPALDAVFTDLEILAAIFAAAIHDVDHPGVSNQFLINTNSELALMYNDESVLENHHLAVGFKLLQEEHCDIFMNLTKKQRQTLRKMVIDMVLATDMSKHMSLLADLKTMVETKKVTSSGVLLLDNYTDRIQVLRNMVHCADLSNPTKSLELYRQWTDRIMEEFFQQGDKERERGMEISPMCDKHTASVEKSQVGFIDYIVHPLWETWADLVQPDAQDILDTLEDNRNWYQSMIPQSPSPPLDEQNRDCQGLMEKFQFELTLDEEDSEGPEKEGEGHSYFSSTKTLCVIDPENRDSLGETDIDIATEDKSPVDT
Lysosomal acid glucosylceramidase (Homo sapiens), sequence (P04062 whole entry, looked up): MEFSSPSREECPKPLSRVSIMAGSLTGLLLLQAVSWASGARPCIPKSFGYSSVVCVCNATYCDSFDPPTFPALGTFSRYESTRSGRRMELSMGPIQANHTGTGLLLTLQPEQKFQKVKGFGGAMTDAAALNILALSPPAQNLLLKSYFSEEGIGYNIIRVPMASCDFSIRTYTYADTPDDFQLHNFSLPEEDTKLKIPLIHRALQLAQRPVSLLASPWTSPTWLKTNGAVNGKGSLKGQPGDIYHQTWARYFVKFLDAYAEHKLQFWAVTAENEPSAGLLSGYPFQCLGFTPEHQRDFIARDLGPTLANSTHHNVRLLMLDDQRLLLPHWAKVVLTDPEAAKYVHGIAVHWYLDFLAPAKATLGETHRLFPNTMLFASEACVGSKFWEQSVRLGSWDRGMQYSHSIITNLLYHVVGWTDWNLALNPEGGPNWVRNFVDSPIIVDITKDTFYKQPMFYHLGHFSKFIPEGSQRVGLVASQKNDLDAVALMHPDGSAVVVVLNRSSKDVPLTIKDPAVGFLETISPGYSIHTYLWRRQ
Cytochrome P450 1A2 (Homo sapiens), sequence (P05177 whole entry, looked up): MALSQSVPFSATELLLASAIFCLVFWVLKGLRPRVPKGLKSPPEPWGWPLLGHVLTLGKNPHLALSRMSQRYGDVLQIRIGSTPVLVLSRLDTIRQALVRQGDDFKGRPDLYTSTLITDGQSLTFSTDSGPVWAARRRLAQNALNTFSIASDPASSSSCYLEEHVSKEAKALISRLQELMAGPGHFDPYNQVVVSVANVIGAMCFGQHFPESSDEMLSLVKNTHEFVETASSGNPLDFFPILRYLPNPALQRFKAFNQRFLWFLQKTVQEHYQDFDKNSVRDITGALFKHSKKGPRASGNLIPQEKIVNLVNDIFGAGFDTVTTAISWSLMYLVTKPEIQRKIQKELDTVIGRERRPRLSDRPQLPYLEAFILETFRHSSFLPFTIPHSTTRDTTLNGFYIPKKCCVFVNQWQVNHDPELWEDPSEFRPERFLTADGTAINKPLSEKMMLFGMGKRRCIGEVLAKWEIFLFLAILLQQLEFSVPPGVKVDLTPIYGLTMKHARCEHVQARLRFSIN

On to `COc1cccc(-c2ccc3ncnc(NC4CCNCC4)c3c2)c1`, for which the Potency in test [1] is > 11.4 µM (inactive); in test [3], 20 µM (active); in test [6], > 46 µM (inactive); in [7], > 46 µM (inactive); in test [11] it was 6.31 µM (active). For the same compound, the activity change, negative = inhibition in test [2] was 2.29% (inactive); in test [4], 13.6% (inactive); in test [14], 7.49% (inactive). The activity, negative = inhibition in test [5] is -1.25% (inactive). Further, the call in test [8], in [12] and in test [13] was inactive. The Potency entry in test [9], in test [10] and in test [15] was “inactive” throughout. In addition, the max response in test [14] (setting [17]) is -3.29%; in test [14] (setting [18]) it was 2.37%.
As for `COc1ccc(-n2c(=O)cnc3cnc(Oc4ccccc4)nc32)cc1`, the Potency in [1] is > 11.4 µM (inactive); in test [3] it was 15.8 µM (active); in test [6], > 9.22 µM (inactive); in [7] it was > 46 µM (inactive). Besides, the activity change, negative = inhibition in [2] was -8.13% (inactive); in test [4] it was 2.58% (inactive); in test [14] it was 1.98% (inactive). The activity, negative = inhibition in test [5] was -13.1% (inactive). Also, the compound was classed as inactive in test [8]. Moreover, the Potency entry in test [9], in [10] and in test [15] was “inactive” throughout. The max response was 3.82% in test [14] (setting [17]) and 6.57% in [14] (setting [18]).
`c1ccc(CNc2ccnc(-c3ccoc3)n2)cc1`: the Potency in test [1] was > 11.4 µM (inactive); in test [3], 2.51 µM (active); in test [6], > 46 µM (inactive); in [7], > 46 µM (inactive); in test [11], 3.98 µM (active). Moreover, the activity change, negative = inhibition in test [2] was -4.42% (inactive); in test [4], 4.39% (inactive); in test [14], 9.38% (inactive). The activity, negative = inhibition in [5] was 10.2% (inactive). Besides, the outcome in test [8], in test [12] and in test [13] was inactive. For the same compound, the Potency entry in test [10] and in test [15] was “inactive” each time. Besides, the max response is 7.25% in [14] (setting [17]) and 15% in test [14] (setting [18]).
With `O=c1c(-c2ccc(F)cc2)nc2cnc(N3CCOCC3)nc2n1C[C@H]1CCCO1`, the Potency in [1] is > 11.4 µM (inactive); in [3], 1.58 µM (active); in test [6], > 9.22 µM (inactive); in [7], > 46 µM (inactive). Moreover, the activity change, negative = inhibition was 9.7% (inactive) in test [2], 1.18% (inactive) in test [4] and -21.9% (inactive) in test [14]. In test [5], the activity, negative = inhibition was 29.2% (inactive). In test [8], the result was inactive. Also, the Potency entry in [9], in [11] and in [15] was “inactive” in each case. The figures for the max response in test [14] (setting [17]) and in test [14] (setting [18]) were 16.8% and -2.6%, respectively.
Regarding `CN(C)c1ccc(-c2ccc3ncnc(N4CCNCC4)c3c2)cc1`, the Potency was > 11.4 µM (inactive) in test [1], 2.51 µM (active) in test [3], > 46 µM (inactive) in test [6] and > 46 µM (inactive) in test [7]. In addition, the activity change, negative = inhibition in test [2] is 5.26% (inactive); in test [4], -13.1% (inactive); in [14] it was 7.34% (inactive). In test [5], the activity, negative = inhibition was 5.8% (inactive). Further, the outcome in [8], in [12] and in test [13] was inactive. The Potency entry in [9], in test [10] and in test [15] was “inactive” throughout. For the same compound, the figures for the max response in test [14] (setting [17]) and in [14] (setting [18]) were -3.08% and 4.85%, respectively.
On to `COc1ccc(Oc2ncc3ncc(=O)n(C[C@H]4CCCO4)c3n2)cc1`, for which the Potency in test [1] is > 11.4 µM (inactive); in [3], 6.31 µM (active); in [6], > 9.22 µM (inactive); in [7] it was > 46 µM (inactive). The values for the activity change, negative = inhibition in test [2], in test [4] and in test [14] were -24.4% (inactive), -8.98% (inactive) and -4.96% (inactive), respectively. Besides, the activity, negative = inhibition in test [5] was -26.1% (inactive). For the same compound, in test [8], the result was inactive. Besides, the Potency entry in [9] and in test [15] was “inactive” throughout. For the same compound, the activation in test [16] was -21.9% (inactive). Besides, the max response came out at 9.86% in test [14] (setting [17]) and 2.03% in test [14] (setting [18]).

These data come from PubChem BioAssay (NCATS).
